# In PubChem BioAssay (EPA / NIEHS):
# Values joined by “and” are separate entries in the source; they are usually repeats but may differ in a detail not shown here. Equal entries are not always repeated. Inconclusive results are not listed. Active and inactive are the calls of the source. The calls were made as follows, unless noted: active = hit-call score of the fitted dose curve at least 0.9, where 1 is the maximum; inactive = score below 0.9.
# What was measured:
# [1] = test system: SRY-box transcription factor 2 (SOX2) Protein Expression, Deisenroth Lab, SOX2 (gene 6657); experiment: CCTE_Deisenroth_DEVTOX-GLR_Endo_SOX2: CCTE's DevTox GLR-Endo Assay Evaluation of SRY-box transcription factor 2 (SOX2) Protein Expression, Deisenroth Lab (AID 2284412; active = hit-call score of the fitted dose curve at least 0.9, where 1 is the maximum)
# Summary of the method: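 RUES2-GLR human pluripotent cells were seeded 24 h, then differentiated 48 h with two chemical exposures 24 h apart. Cells were fixed, nuclei stained and imaged by high-content microscopy. Endpoint is %SOX2+ cells over cell count, minus 0.2% DMSO control; 10-point series 1 nM–200 uM.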
# [2] = test system: SRY-box transcription factor 17 (SOX17) Protein Expression, Deisenroth Lab, SOX17 (gene 64321); experiment: CCTE_Deisenroth_DEVTOX-GLR_Endo_SOX17: CCTE's DevTox GLR-Endo Assay Evaluation of SRY-box transcription factor 17 (SOX17) Protein Expression, Deisenroth Lab (AID 2284413)
# Summary of the method: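 Endpoint: % change in SOX17+ fraction (SOX17+ cells / cell count) vs 0.2% DMSO solvent control. RUES2-GLR reporter cells, 48 h endoderm differentiation, two doses at 24 h intervals, high-content fluorescence imaging, 5 fields/well.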
# [3] = test system: Brachyury (BRA) Protein Expression, TBXT (gene 6862); experiment: CCTE_Deisenroth_DEVTOX-GLR_Endo_BRA: CCTE's DevTox GLR-Endo Assay Evaluation of Brachyury (BRA) Protein Expression, Deisenroth Lab (AID 2284417)
# Summary of the method: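 RUES2-GLR pluripotent cells differentiated 48 h with two chemical exposures 24 h apart, 10-point range 1 nM - 200 uM. Percentage of BRA+ cells per total count by high-content imaging, minus 0.2% DMSO control.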
# [4] = CCTE_Deisenroth_DEVTOX-GLR_Endo_CellCount: Viability Assessment in CCTE's DevTox GLR-Endo Assay, Deisenroth Lab (AID 2284420)
# Summary of the method: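 Nuclei counted by fluorescence microscopy as a surrogate for cell number, expressed as percent change relative to 0.2% DMSO control. Human RUES2-GLR cells, 48 h differentiation, dosed twice; 1 nM - 200 uM series.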
# [5] = test system: SRY-box transcription factor 17 (SOX17) Protein Expression, Deisenroth Lab, SOX17 (gene 64321); experiment: CCTE_Deisenroth_DEVTOX-GLR_Pluri_SOX17: CCTE's DevTox GLR-Pluri Assay Evaluation of SRY-box transcription factor 17 (SOX17) Protein Expression, Deisenroth Lab (AID 2284427; active = hit-call score of the fitted dose curve at least 0.9, where 1 is the maximum)
# Summary of the method: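 Readout: percent SOX17+ cells (SOX17+ count/cell count) by high-content imaging of an inducible fluorescent reporter, corrected for 0.2% DMSO solvent control. RUES2-GLR cells, 48 h differentiation, dosed twice at 24 h intervals, 1 nM - 200 uM.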
# [6] = test system: SRY-box transcription factor 2 (SOX2) Protein Expression, Deisenroth Lab, SOX2 (gene 6657); experiment: CCTE_Deisenroth_DEVTOX-GLR_Pluri_SOX2: CCTE's DevTox GLR-Pluri Assay Evaluation of SRY-box transcription factor 2 (SOX2) Protein Expression, Deisenroth Lab (AID 2284428)
# Summary of the method: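 RUES2-GLR (human pluripotent), 48 h post-dosing, 2 exposures q24h, 1 nM–200 uM 10-pt. Fixed, nuclear dye, high-content imaging 5 fields/well. Endpoint: % SOX2+ cells (SOX2+/total count) vs 0.2% DMSO; n≥4.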
# [7] = test system: Brachyury (BRA) Protein Expression, Deisenroth Lab, TBXT (gene 6862); experiment: CCTE_Deisenroth_DEVTOX-GLR_Pluri_BRA: CCTE's DevTox GLR-Pluri Assay Evaluation of Brachyury (BRA) Protein Expression, Deisenroth Lab (AID 2284429; active = hit-call score of the fitted dose curve at least 0.9, where 1 is the maximum)
# Summary of the method: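 Human pluripotent RUES2-GLR cells, seeded 24 h, were differentiated 48 h in defined media with two chemical doses at 24-h intervals (10-point, 1 nM - 200 uM). Readout: percent BRA+ cells by fluorescent reporter imaging, minus 0.2% DMSO control.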
# [8] = CCTE_Padilla_ZF_Score.Swim_bladder: CCTE's 144 Hour Post-fertilization zebrafish Assay Score for Swim Bladder Malformation, Padilla Lab (AID 2284408)
# Summary of the method: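 Wild-type zebrafish embryos, one per well in 10% Hanks', dosed at 6–8 hpf, sealed, reared at 26C and rinsed at 5 dpf. Blinded assessors scored uninflated swim bladder by stereomicroscopy at 6 dpf, relative to DMSO.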
# [9] = CCTE_Padilla_ZF_Score.Position: CCTE's 144 Hour Post-fertilization zebrafish Assay Score for Position, Padilla Lab (AID 2284409)
# Summary of the method: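 Wild-type zebrafish embryos (with chorions) exposed singly from 6–8 hpf in sealed wells of Hanks' solution at 26C, rinsed at 5 dpf. At 6 dpf, blinded assessors scored abnormal water-column position by brightfield stereomicroscopy, relative to DMSO.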
# [10] = CCTE_Padilla_ZF_Score.Living: CCTE's 144 Hour Post-fertilization zebrafish Assay Score for Viability, Padilla Lab (AID 2284410);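 also: larval death at 6 dpf judged by absent heartbeat or coagulation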
# Summary of the method: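 Wild-type zebrafish embryos were exposed singly from 6–8 hpf in sealed wells of Hanks' solution at 26C, then rinsed at 5 dpf. At 6 dpf, blinded assessors scored mortality (no heartbeat or coagulation) by stereomicroscopy, fitted against DMSO.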
# [11] = CCTE_Padilla_ZF_Score.General: CCTE's 144 Hour Post-fertilization zebrafish Assay Score for General Malformation, Padilla Lab (AID 2284411)
# Summary of the method: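 Wild-type zebrafish embryos were plated singly at 6-8 hpf in 10% Hanks' and exposed in sealed wells at 26C until rinsed on 5 dpf. At 6 dpf two blinded assessors scored mortality, hatching and malformations by stereomicroscopy; gain-of-signal versus DMSO.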
# [12] = CCTE_Padilla_ZF_Score.Tail: CCTE's 144 Hour Post-fertilization zebrafish Assay Score for Tail Malformation, Padilla Lab (AID 2284414)
# Summary of the method: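 Wild-type zebrafish embryos, one per well in 200 uL 10% Hanks', dosed at 6-8 hpf, sealed, and kept at 26 C on a 14:10 h light cycle. Chemical was rinsed out at 5 dpf. Blinded brightfield scoring of tail defects followed at 6 dpf.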
# [13] = CCTE_Padilla_ZF_Score.Blood_pooling: CCTE's 144 Hour Post-fertilization zebrafish Assay Score for Blood Pooling, Padilla Lab (AID 2284415)
# Summary of the method: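 Wild-type outbred zebrafish embryos, one per well in 10% Hanks', exposed from 6–8 hpf in sealed plates at 26C on 14:10 h light:dark, rinsed at 5 dpf. Blinded stereomicroscope scoring of blood pooling at 6 dpf; gain-of-signal versus DMSO.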
# [14] = CCTE_Padilla_ZF_Score.Any: CCTE's 144 Hour Post-fertilization zebrafish Assay Score for Any Mortality or Malformation, Padilla Lab (AID 2284416)
# Summary of the method: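 Wild-type zebrafish embryos with chorions, one per well in 10% Hanks' from 6–8 hpf, dosed in sealed plates at 26 C, 14:10 h light:dark; rinsed at 5 dpf; blinded scoring at 6 dpf for death or malformation, versus DMSO.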
# TTR (gene 7276) = experiment: CCTE_GLTED_hTTR_0.125uM: CCTE's human Transthyretin (hTTR) Inhibition Assay, with 0.125uM TTR, Great Lakes Toxicology and Ecology Division (GLTED) Lab (AID 2284431);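 also: hits lower the fluorescence signal relative to DMSO baseline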
# Summary of the method: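 TTR 0.125uM + test chemical, 2 h; ANSA probe displacement; ex 380/em 475 fluorescence; signal loss vs DMSO control.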
# [15] = CCTE_Deisenroth_DEVTOX-GLR_Pluri_CellCount: Viability Assessment in CCTE's DevTox GLR-Pluri Assay Evaluation of Total Cell Counts, Deisenroth Lab (AID 2284430)
# Summary of the method: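 RUES2-GLR human pluripotent cells, seeded 24 h, then differentiated 48 h with two chemical exposures 24 h apart; 10-point series 1 nM - 200 uM. Fixed, nuclear-stained, imaged (5 fields/well); nuclei count as % change vs 0.2% DMSO.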
structure (smiles),measurement,setting,value
CC1=C(/C=C/C(C)=C/C=C/C(C)=C/C(=O)O)C(C)(C)CCC1,AC50,[1],16 µM (active)
same,AC50,[2],0.102 µM (active)
same,AC50,[3],8.08 µM (active)
same,AC50,[4],4.43 µM (active)
same,AC50,[5],14.1 µM (active)
same,AC50,[6],0.576 µM (active)
same,AC50,[7],12 µM (active)
OCCC(F)(F)C(F)(F)C(F)(F)C(F)(F)C(F)(F)C(F)(F)F,AC50,[8],52.7 µM (active)
same,outcome,[9],inactive
same,outcome,[10],inactive
same,AC50,[11],2.19 µM (active)
same,outcome,[12],inactive
same,outcome,[13],inactive
same,AC50,[14],28.6 µM (active)
CCCOC(=O)c1ccc(O)cc1,AC50,TTR (gene 7276),5.01 µM (active)
CC(C)(C)c1ccc(O)c(C(C)(C)C)c1,AC50,TTR (gene 7276),9.98 µM (active)
CC(O)CO (stereo not given),outcome,[2],inactive
same,outcome,[3],inactive
same,outcome,[4],inactive
same,outcome,[5],inactive
same,outcome,[6],inactive
same,outcome,[7],inactive
same,outcome,[15],inactive
ClC1=C(Cl)C(Cl)(Cl)C(Cl)=C1Cl,AC50,TTR (gene 7276),7.09 µM (active)
C[C@@H]1C[C@H]2[C@@H]3CCC4=CC(=O)C=C[C@]4(C)[C@@]3(F)[C@@H](O)C[C@]2(C)[C@@]1(O)C(=O)COP(=O)(O)O,outcome,[1],inactive
same,outcome,[2],inactive
same,outcome,[3],inactive
same,outcome,[4],inactive
same,outcome,[5],inactive
same,outcome,[6],inactive
same,outcome,[7],inactive
same,outcome,[15],inactive
CCCCCCCCCCCCCC[N+](C)(C)C,outcome,[11],inactive
O=[N+]([O-])c1ccc(O)cc1,AC50,TTR (gene 7276),6.47 µM (active) and 8.54 µM (active)
CCCCCCCCCCCCc1ccccc1S(=O)(=O)O,AC50,TTR (gene 7276),0.89 µM (active)
